Among the test systems are T-47D breast; BT-549 breast; MDA-MB-435 melanoma; SW-620 colon; MCF7 breast; HCT-116 colon; HCC-2998 colon; KM12 colon.
Common to all, as to assay: NCI-60 one-dose screen, 48 h (100 = growth as untreated, 0 = no growth, -100 = all killed)
Common to all, as to conditions: 10 µM unless noted

This is part of a sample that, as a whole, favours compounds with a hit. Of some 83,000 tested, about 20% had one in any assay.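 Assay: single dose, 48 h. Readout: percent growth (0 = no net growth; negative = cell death). Active: <10.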 Unmarked numbers belong to inactive results. Calls of active or inactive are those of the source.

As to `Cc1nc2c(c(-c3ccccc3)n1)Cc1c(ccc3ccccc13)O2`, the growth with T-47D breast is 84.6%; with BT-549 breast it was 90%; with MDA-MB-435 melanoma, 119%; in the test on SW-620 colon, 96.4%; in the test on MCF7 breast it was 89.1%; with HCT-116 colon, 90.6%. The growth in the test with HCC-2998 colon is 111%; in the test with KM12 colon, 89.1%.

Take `CCOC(=O)CC1CSC(N/N=C/c2ccc(O)cc2)=N1` (configuration not stated): the growth was 93.2% in the test on T-47D breast; 100% with BT-549 breast; 103% in the test with MDA-MB-435 melanoma; 98.1% in the test on SW-620 colon; 91% with MCF7 breast; 81.1% in the test with HCT-116 colon. Besides, the growth in the test on HCC-2998 colon was 97.4%; in the test with KM12 colon, 100%.

As to `COc1ccc(NC(=O)c2ccc(NC3=C(c4ccc(Cl)cc4)C(=O)NC3=O)cc2)cc1`, the growth in the test on T-47D breast was 62.3%; in the test on BT-549 breast, 82.1%; with MDA-MB-435 melanoma, 95.3%; in the test with SW-620 colon it was 103%; in the test with MCF7 breast it was 83.5%; in the test with HCT-116 colon, 88.9%. Further, the growth was 97.6% with HCC-2998 colon and 80.9% in the test on KM12 colon.

On to `Fc1ccc(/C=C/c2cc(/C=C/c3ccc(F)cc3)n(-c3cc(F)cc(F)c3)n2)cc1`, for which the growth in the test on T-47D breast was 80.2%; in the test with BT-549 breast it was 97.6%; with MDA-MB-435 melanoma, 103%; in the test with SW-620 colon, 104%; in the test on MCF7 breast it was 89%; with HCT-116 colon, 84.5%. In addition, the growth in the test with HCC-2998 colon was 93.4%; in the test on KM12 colon, 105%.

Consider `COc1ccc(-c2nc3cc(C(=O)NC4CCCCC4)ccc3n2C2CCCCC2)cc1`, for which the growth was 87.6% with T-47D breast; 94.9% in the test on BT-549 breast; 99.4% with MDA-MB-435 melanoma; 101% in the test with SW-620 colon; 85.2% in the test on MCF7 breast; 87.1% in the test with HCT-116 colon. For the same compound, the growth is 91.8% in the test on HCC-2998 colon and 68.6% in the test with KM12 colon.

Consider `CCOC(=O)c1c(Nc2nc3ccccc3s2)sc2c1CCC(=O)C2`, for which the growth in the test with T-47D breast is 37%; with BT-549 breast it was 13.5%; in the test on MDA-MB-435 melanoma, 82.6%; in the test with SW-620 colon it was 19.4%; with MCF7 breast it was 39.3%; in the test on HCT-116 colon, 11.4%. The growth in the test on HCC-2998 colon is 104%; in the test on KM12 colon, 47.7%.

Regarding `CC/C(=C(/c1ccc(Cl)cc1)c1ccc(OCCN2CCCC2)cc1)c1ccccc1`, the growth is 47.6% in the test with T-47D breast; 77.8% in the test with BT-549 breast; 60.2% in the test on MDA-MB-435 melanoma; 11.8% in the test with SW-620 colon; 23.1% with MCF7 breast; 29.7% with HCT-116 colon. Besides, the growth in the test with HCC-2998 colon was 97.6%; in the test with KM12 colon, 37.1%.

Turning to `COc1cccc(NC(=O)c2sc3nc(C)c(C(=O)c4ccccc4)cc3c2N)c1`, the growth in the test with T-47D breast is 88.6%; in the test on BT-549 breast it was 91.8%; in the test on MDA-MB-435 melanoma it was 29.9%; in the test with SW-620 colon it was 91.4%; with MCF7 breast, 69.5%; in the test on HCT-116 colon, 95.9%. Besides, the growth in the test with HCC-2998 colon is 109%; in the test on KM12 colon it was 88%.

With `CCOC(=O)c1c(C)c2c(n1Cc1ccccc1)CSc1cc(C#N)c(=O)[nH]c1-2`, the growth is 69.2% [100 µM] in the test on T-47D breast; 46% [100 µM] with BT-549 breast; 98.2% [100 µM] with MDA-MB-435 melanoma; 91.7% [100 µM] in the test with SW-620 colon; 101% [100 µM] in the test with MCF7 breast; 59.9% [100 µM] with HCT-116 colon. In addition, the growth with HCC-2998 colon is 99.7% [100 µM]; in the test with KM12 colon it was 67.6% [100 µM].

`CCCCC/C=C/CCC(=O)N[C@H]1[C@H](Oc2c3cc4cc2Oc2ccc(cc2Cl)[C@@H](O[C@@H]2O[C@H](CO)[C@@H](O)[C@H](O)[C@H]2NC(C)=O)[C@@H]2NC(=O)[C@H](NC(=O)[C@@H]4NC(=O)[C@H]4NC(=O)[C@@H](Cc5ccc(c(Cl)c5)O3)NC(=O)[C@@H](N)c3ccc(O)c(c3)Oc3cc(O)cc4c3)c3ccc(O)c(c3)-c3c(O[C@H]4O[C@H](CO)[C@@H](O)[C@H](O)[C@@H]4O)cc(O)cc3[C@H](C(=O)O)NC2=O)O[C@H](CO)[C@H](O)[C@@H]1O`: the growth is 119% in the test with T-47D breast; 107% in the test with BT-549 breast; 100% in the test on MDA-MB-435 melanoma; 102% in the test with SW-620 colon; 98.5% in the test with MCF7 breast; 101% in the test with HCT-116 colon. For the same compound, the figures for the growth in the test with HCC-2998 colon and with KM12 colon were 101% and 111%, respectively.

Turning to `Nc1nc(N)c2c(n1)NC(c1ccc3c(c1)OCO3)CC(c1cccc(Nc3ccncc3)c1)=N2` (configuration not stated), the growth in the test on T-47D breast is 88.5%; in the test with BT-549 breast, 117%; in the test on MDA-MB-435 melanoma it was 50.5%; with SW-620 colon it was 58%; in the test on MCF7 breast, 63%; in the test with HCT-116 colon it was 43.7%. Also, the values for the growth in the test on HCC-2998 colon and in the test with KM12 colon were 88.1% and 80%, respectively.

For the compound `CCCn1cnc2c(c1=N)C(c1ccc(Cl)cc1)c1sc3c(F)cccc3c1O2` (configuration not stated), the growth was 64.6% in the test with T-47D breast; 105% in the test with BT-549 breast; 77.7% in the test with MDA-MB-435 melanoma; 55.5% in the test on SW-620 colon; 32.3% in the test on MCF7 breast; 57.8% in the test with HCT-116 colon. The growth in the test on HCC-2998 colon was -20% (active); in the test with KM12 colon, 66.6%.

`Nc1nc(N)c2c(n1)NC(c1cccc(Nc3ccnc4cc(C(F)(F)F)ccc34)c1)CC(c1ccc(Cl)cc1)=N2` (configuration not stated): the growth is 73.7% in the test on T-47D breast; 114% with BT-549 breast; -24.8% (active) in the test on MDA-MB-435 melanoma; 25.6% with SW-620 colon; 16.1% in the test with MCF7 breast; 15.1% in the test with HCT-116 colon. Further, the growth with HCC-2998 colon is 51.8%; in the test on KM12 colon, 21.3%.

For `O=C(Nc1ccc(Cl)cc1)C1=NCCCCN1`, the growth was 68.6% in the test on T-47D breast; 91.3% with BT-549 breast; 72.6% with MDA-MB-435 melanoma; 63.8% in the test on SW-620 colon; 81.5% in the test on MCF7 breast; 80% in the test with HCT-116 colon. Also, the results for the growth with HCC-2998 colon and in the test on KM12 colon were 96.2% and 71.2%, respectively.

These data come from PubChem BioAssay (NCI).
